# TDP1 cell CPT: growth inhibition of DT40 Tdp1-/-;hTDP1 cells with camptothecin (screen for TDP1 inhibitors); chicken DT40 Tdp1-/-;hTDP1 cells + 20 nM CPT, ATP luminescence, 48 h; Potency, µM (titrated, usually from 46.2 µM), for inactives: at the top dose activity change, negative = growth inhibition, hits mostly inhibitors; hit rate 12% among 420,000; also: potency is read from the fitted curve at half-maximal effect; % is scaled to controls: 0 for no effect and ±100 for the full control effect; nearly all actives have a fitted effect of over 55% in size
#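 Chicken DT40 Tdp1-/- cells stably complemented with human TDP1 were seeded at 400 cells/well in medium containing 20 nM camptothecin, exposed to pin-transferred compounds, and grown at 37 °C for at least 48 hr. Viability was read as ATP luminescence.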
# TDP1 cell noCPT: qHTS for Inhibitors of human tyrosyl-DNA phosphodiesterase 1 (TDP1): qHTS in cells in absence of CPT. Potency, µM (highest dose often 46.2 µM), inactives show at the highest dose activity change, negative = growth inhibition, actives largely listed as inhibitors. hit rate 15% among 420,000. AID 686978, 2013. DT40 Tdp1-/- hTDP1 cells, no CPT, ATP luminescence, 48 h; also: potency is read from the fitted curve at half-maximal effect; % is scaled to controls: 0 for no effect and ±100 for the full control effect; nearly all actives have a fitted effect of over 55% in size
#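 Chicken DT40 Tdp1-/- cells stably complemented with human TDP1 were seeded at 400 cells/well with DMSO in place of 20 nM camptothecin. After compound pinning, cells grew at least 48 hr at 37 °C; viability read by CellTiter-Glo luminescence.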
# D3 ag: agonists of human D3 dopamine receptor | P35462 | D3R DiscoveRx beta-arrestin cells, luminescence, 90 min | max activation, % | hit rate 0.58% among 410,000 | AID 652048; in the data active = max activation above about 30%; also: 0% is about no effect
# Target sequence (P35462 whole entry, looked up): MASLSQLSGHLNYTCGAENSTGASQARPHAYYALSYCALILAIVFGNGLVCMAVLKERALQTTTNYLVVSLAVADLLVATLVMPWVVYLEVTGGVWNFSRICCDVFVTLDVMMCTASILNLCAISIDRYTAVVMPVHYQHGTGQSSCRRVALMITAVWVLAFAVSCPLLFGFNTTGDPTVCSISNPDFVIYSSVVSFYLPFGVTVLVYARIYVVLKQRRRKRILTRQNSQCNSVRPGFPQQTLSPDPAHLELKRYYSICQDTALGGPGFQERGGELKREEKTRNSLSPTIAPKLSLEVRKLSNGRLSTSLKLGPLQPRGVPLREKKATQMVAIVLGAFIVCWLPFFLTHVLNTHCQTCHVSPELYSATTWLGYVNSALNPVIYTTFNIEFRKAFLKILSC
#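 Agonist mode: compounds and dopamine controls were applied to plated cells for 90 min at 37 degrees C after an overnight attachment at 1500 cells/well. Luminescent read-out followed 30 - 60 minutes at room temperature with DiscoveRx detection reagent.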
# IL-1B inflam inh: inflammasome signaling inhibition, IL-1 beta readout. THP-1 LPS/ATP IL-1B secretion, AlphaLISA, 16 h; hits give low values. activity change, % at 57.5 µM. hit rate 4.7% among 360,000; in the data active = activity change below about -50%; inconclusive = mostly about -30% to -49%; also: % is scaled to controls: 0 for no effect and ±100 for the full control effect
#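 Secreted IL-1B measured by AlphaLISA bead assay after 16 h compound exposure of THP-1 cells; compounds (final up to 57.5 uM) added 1 h before LPS (250 ng/mL) and ATP (1.25 mM) stimulation; lower signal means less secretion.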
# D3 antag: antagonists of human D3 dopamine receptor; P35462; D3R cells, DiscoveRx beta-arrestin luminescence, antagonist mode; hits give low values; max response, negative = inhibition, %; hit rate 2.5% among 360,000; AID 652054; in the data active = max response below about -50%; inconclusive = no clear call, values can overlap the other calls; also: % is scaled to controls: 0 for no effect and ±100 for the full control effect
#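 Cells expressing the human receptor were seeded at 1500 cells/well, incubated overnight at 37 degrees C in 5% CO2, then exposed to library compounds with dopamine controls for 90 minutes at 37 degrees C before luminescent detection.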
# ClpP mod: qHTS Assay for Activators of ClpP. Potency, µM (titrated, usually from 57.5 µM), inactives show at the highest dose activity change, negative = active. purified B. subtilis ClpP, FRET peptide cleavage, 20 min. hit rate 1.9% among 340,000. ATP-dependent Clp protease proteolytic subunit (Bacillus subtilis (strain 168)), P80244; active = well fitted falling curve with a large enough effect; inconclusive = small, poorly fitted or top-dose-only effect; inactive = no such curve, though single readings can be large or run the other way; also: potency is read from the fitted curve at half-maximal effect; the source files actives as falling curves though it sought activators and does not explain the sign; nearly all actives have a fitted effect of over 65% in size
#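 FRET quenching reversal measured ClpP activation: 10 microg/mL B. subtilis ClpP at pH 8 with the FRET-FV decapeptide, read at 430 nm after 320 nm excitation. The 20-min minus 0-min signal was scaled between DMSO/no-enzyme wells and ADEP (5.8 microM final).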
# Starred values were filed as active, the others as inactive; ? = inconclusive; · = not tested or not shown; [ ] = another dose, or the depositor's remark. Only some compounds are listed: those with a hit (about 21% of all), similar ones and a draw of the others. Unless noted, calls follow the shape of the dose curve; as a rule, active = well fitted inhibition curve with a large enough effect; inconclusive = small, poorly fitted or top-dose-only effect; inactive = flat fitted curve, though single readings scatter.
SMILES,TDP1 cell CPT,TDP1 cell noCPT,D3 ag,IL-1B inflam inh,D3 antag,ClpP mod
CC(C)(C)CN1CCNC[C@H]1Cc1cccc2ccccc12,?,?,4.7,?,-4.1,-1.4%
CC(Sc1nnc(C2CC2)n1N)C(=O)NC1CCCCC1C (configuration not stated),5.6%,-17.9%,-6.3,10.4,2.5,-2.3%
COc1ccc(N2CC(NC(=O)COc3cccc(C)c3)CC2=O)cc1OC (configuration not stated),-27.7%,20.6µM*,-13.0,·,·,-9.4%
CCc1ccc(/C=N/NC(=O)c2cc(-c3ccncc3)nc3ccccc23)s1,4.61µM*,3.26µM*,-9.3,38.0,0.4,-1.9%
Cc1ccc2nc(-c3ccsc3)c(Nc3ccccc3C)n2c1,6.51µM*,7.31µM*,5.3,·,·,3.6%
Cc1ccc2c(CC(=O)NCc3ccccc3)coc2c1C,4.11µM*,3.26µM*,-18.9,·,·,-0.2%
COc1cc(/C=C/C(=O)OCC(=O)N2CCCc3ccccc32)ccc1OC(F)F,-12.0%,-10.2%,10.7,4.5,-2.2,·
COc1ccc(N2CCN(C(=O)COc3ccc4c(C)cc(=O)oc4c3C)CC2)cc1,-3.5%,1.9%,1.4,34.4,13.1,-2.5%
Cc1ccc(C)c(C(O)c2ncc(-c3ccc4ccccc4c3)[nH]2)c1 (configuration not stated),18.4µM*,?,-7.5,19.2,-7.3,4.6%
O=C(NCC(c1cccnc1)N1CCN(c2ccccc2)CC1)OCc1ccccc1 (configuration not stated),?,?,2.3,0.0,47.0,-0.4%
Cc1ccccc1NC(=O)C(=O)NCC1CCCN1S(=O)(=O)c1cccs1 (configuration not stated),-29.1%,?,-3.5,4.0,-1.4,1.6%
COc1ccc(-c2cc(C(=O)N3CCc4c(cnc(C)c4CNC(=O)c4ccsc4)C3)[nH]n2)cc1,-1.4%[9.04 µM],-2.4%,·,·,·,·
Cc1ccc(C(=O)N2CCN(c3ccc(NC(=O)Cc4ccccc4)cc3)CC2)cc1,?,?,6.6,?,-1.9,-0.9%
O=C(Nc1cn(-c2ccccc2)nc1-c1ccc(F)cc1)c1ccccc1,20.6µM*,18.4µM*,0.0,10.5,10.0,42.7%
CCc1c(C)nc2cc(-c3cc(OC)cc(OC)c3)nn2c1N1CCCC1,29.1µM*,23.1µM*,30.8*,?,9.9,-29.8%
O=C(c1ccc2ccccc2c1)N1CCN(Cc2ccccc2)CC1,?,-20.4%,-17.8,-29.9,-86.3*,-8.0%
CCOC(=O)Cc1ccc(Nc2nc(NC)nc3ccsc23)cc1,20.6µM*,18.4µM*,-23.0,-12.1,-78.2*,-12.7%
C[C@@H]1CN([C@H](C)CO)C(=O)CCCn2cc(nn2)CO[C@H]1CN(C)C(=O)Nc1ccc(C(C)(C)C)cc1,-21.9%,-5.8%,-13.6,2.3,-100.2*,-0.7%
O=C(NCCc1ccc(OC(F)F)cc1)C1CC(=O)N(c2ccc3c(c2)OCCO3)C1 (configuration not stated),-15.7%,-2.7%,1.5,24.5,10.8,-0.9%
COC(=O)c1ccc(CNC(=O)[C@@H]2CCCN2S(=O)(=O)c2ccccc2F)cc1,3.4%,10.7%,1.4,5.9,1.8,-2.4%
O=C(C[C@H]1CC[C@@H]2[C@H](COC[C@@H](O)CN2Cc2cccc(F)c2)O1)NCC1CCCCC1,20.6µM*,20.6µM*,1.2,22.2,13.9,0.4%
CC1CCCCC12NC(=O)N(CC(=O)c1ccc[nH]1)C2=O (configuration not stated),-11.8%,-28.0%,-1.0,-2.2,9.2,-2.0%
CC1CCC/C(=C\Nc2ccc(O)cc2)C1=O (configuration not stated),20.6µM*,?,1.0,?,?,-0.1%
COc1ccc(NC(=O)C2CCN(S(=O)(=O)c3cccc4nonc34)CC2)c(OC)c1,1.8%,-25.2%,-3.4,-11.8,8.4,·
